The source of these data is PubChem BioAssay (Tox21).

A short description of experiment [1]: qHTS assay to identify aromatase inhibitors - cell viability counter screen (AID 743084).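 Note: cells stimulated with testosterone during compound exposure; nearly all actives have a fitted effect of over 55% in size.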 On the technique in general: In qHTS, concentration-response curves come from the screen itself.
For experiment [2], the target named is Aryl hydrocarbon receptor (Homo sapiens) (UniProt P35869). Briefly: qHTS assay to identify small molecule that activate the aryl hydrocarbon receptor (AhR) signaling pathway (AID 743085).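 For activation: HG2L7.5c1 human HepG2 liver cells with stably integrated DRE-driven firefly reporter; series mostly up to about 70 µM.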 Note: nearly all actives have a fitted effect of over 15% in size. Note: potency is the fitted concentration of half-maximal effect. The essentials: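 Luminescence read-out: ONE-Glo reagent, 30 min at room temperature, in HG2L7.5c1 HepG2 reporter cells treated 24 h at 37C. Viability was measured beforehand by CellTiter-Fluor fluorescence after 30 min at 37C.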

Experiment [3] can be described thus: qHTS assay to identify small molecule that activate the aryl hydrocarbon receptor (AhR) signaling pathway - cell viability counter screen (AID 743086).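 Note: HepG2 liver cells carrying the AhR DRE luciferase reporter; series mostly up to about 70 µM; nearly all actives have a fitted effect of over 45% in size.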 The essentials: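 HepG2-AhR-luc (HG2L7.5c1) cells, 4000/well, were preincubated 5 h at 37C, exposed to compound in qHTS format for 24 hr at 37C, then given CellTiter-Fluor for 30 min; viability was read as fluorescence in the reporter wells.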

Experiment [4] addresses Peroxisome proliferator-activated receptor gamma (Homo sapiens) (UniProt P37231). The experiment in a line: qHTS assay to identify small molecule agonists of the peroxisome proliferator-activated receptor gamma (PPARg) signaling pathway (AID 743094; active = well fitted activation curve with a large enough effect in the signal ratio in the repeat runs, not every such curve was filed as active; the % refers to the signal ratio). The essentials: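 Agonism was assessed in a beta-lactamase reporter system, HEK293H cells with a stably integrated UAS-bla construct under PPARg control; the 17 h treatment at 37C preceded a 1 h room-temperature FRET substrate read.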

For experiment [5] the target is unchanged. Briefly: qHTS assay to identify small molecule antagonists of the peroxisome proliferator-activated receptor gamma (PPARg) signaling pathway (AID 743191; calls by dose curve; note: series mostly up to about 63 µM; nearly all actives have a fitted effect of over 30% in size). The gist of the method: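 GeneBLAzer PPARg UAS-bla HEK293H cells carrying a UAS-driven beta-lactamase reporter were plated at 3000 cells/well, preincubated 5 h at 37C, then given compound for 17 h at 37C; LiveBLAzer B/G FRET substrate was read after 1 h at room temperature.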

Experiment [6] is described as follows: qHTS assay to identify small molecule antagonists of the peroxisome proliferator-activated receptor gamma (PPARg) signaling pathway - cell viability counter screen (AID 743194). Note: nearly all actives have a fitted effect of over 55% in size. The essentials:
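PPARg-UAS-bla HEK293H cells were plated, rested 5 h at 37 C, then treated with compounds plus rosiglitazone (50 nM final) for 17 h at 37 C; viability was then read by CellTiter-Glo luminescence after 30 min at room temperature.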

Experiment [7] can be described thus: qHTS assay for small molecule agonists of the antioxidant response element (ARE) signaling pathway (AID 743202; active = well fitted activation curve with a large enough effect in the signal ratio in the repeat runs, not every such curve was filed as active; the % refers to the signal ratio). The essentials:
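Following a 16 h, 37 C exposure of reporter HepG2 cells (ARE-driven beta-lactamase, 2,000 cells/well) to compounds, FRET substrate was applied for 2 h at room temperature and fluorescence intensity recorded.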

Experiment [8] is described as follows: qHTS assay for small molecule agonists of the antioxidant response element (ARE) signaling pathway - cell viability counter screen (AID 743203; calls by dose curve; note: nearly all actives have a fitted effect of over 55% in size). The essentials:
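ATP content via CellTiter-Glo luminescence served as the viability measure. Cells: ARE-bla HepG2, 2,000 per well. Exposure: 16 hrs, 37C/5% CO2.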

Experiment [9] in a line: qHTS assay for small molecule activators of the heat shock response signaling pathway - cell viability counter screen (AID 743209). Note: nearly all actives have a fitted effect of over 50% in size. The gist of the method:
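Compounds dissolved in DMSO were added to overnight-plated HSE-bla HeLa cells and left 5 h at 37 C. Cell viability was quantified by luminescence using CellTiter-Glo.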

Experiment [10] can be described thus: qHTS assay for small molecule activators of the heat shock response signaling pathway (AID 743210; active = well fitted activation curve with a large enough effect in the signal ratio in the repeat runs, with a control signal flat, not every such curve was filed as active; the % refers to the signal ratio; note: series mostly up to about 63 µM). The essentials: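 Heat shock element–beta-lactamase HeLa reporter cells; qHTS with compounds for 5 h at 37 C; detection by FRET substrate fluorescence after 2.5 h at RT.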

The structures appear in SMILES notation. Records with an inconclusive call do not appear. Values without a mark were called inactive. Activity calls are given as the source filed them. Unless noted, calls come from the whole dose curve; as a rule, active = well fitted curve in the direction sought with a large enough effect in the repeat runs; inconclusive = weak or mixed curves; inactive = no such curve, though single readings can be large; an effect the other way counts as inactive or inconclusive.

Aryl hydrocarbon receptor (Homo sapiens), sequence (P35869 whole entry, looked up): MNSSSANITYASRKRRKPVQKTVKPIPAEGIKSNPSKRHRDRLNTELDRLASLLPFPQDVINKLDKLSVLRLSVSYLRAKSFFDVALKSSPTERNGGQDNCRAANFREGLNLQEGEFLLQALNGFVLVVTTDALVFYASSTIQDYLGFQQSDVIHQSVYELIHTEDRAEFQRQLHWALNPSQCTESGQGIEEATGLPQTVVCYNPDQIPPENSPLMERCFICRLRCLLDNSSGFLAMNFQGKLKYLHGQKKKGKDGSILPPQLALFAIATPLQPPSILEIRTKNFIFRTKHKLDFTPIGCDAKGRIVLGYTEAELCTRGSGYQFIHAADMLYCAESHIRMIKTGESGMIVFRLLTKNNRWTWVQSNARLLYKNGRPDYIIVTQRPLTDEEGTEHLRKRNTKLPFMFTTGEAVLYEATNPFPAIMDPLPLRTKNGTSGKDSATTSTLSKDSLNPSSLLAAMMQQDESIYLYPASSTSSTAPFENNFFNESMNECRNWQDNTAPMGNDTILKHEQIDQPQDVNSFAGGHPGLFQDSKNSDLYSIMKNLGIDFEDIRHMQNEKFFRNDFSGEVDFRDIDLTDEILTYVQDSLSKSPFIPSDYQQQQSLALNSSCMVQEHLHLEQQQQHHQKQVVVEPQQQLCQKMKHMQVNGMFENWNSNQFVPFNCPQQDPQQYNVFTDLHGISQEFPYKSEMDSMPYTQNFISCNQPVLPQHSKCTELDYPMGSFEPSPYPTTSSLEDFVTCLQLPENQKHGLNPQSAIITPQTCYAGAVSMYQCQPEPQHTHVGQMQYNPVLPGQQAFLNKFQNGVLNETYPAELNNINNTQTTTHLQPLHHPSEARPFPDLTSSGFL
Peroxisome proliferator-activated receptor gamma (Homo sapiens), sequence (P37231 whole entry, looked up): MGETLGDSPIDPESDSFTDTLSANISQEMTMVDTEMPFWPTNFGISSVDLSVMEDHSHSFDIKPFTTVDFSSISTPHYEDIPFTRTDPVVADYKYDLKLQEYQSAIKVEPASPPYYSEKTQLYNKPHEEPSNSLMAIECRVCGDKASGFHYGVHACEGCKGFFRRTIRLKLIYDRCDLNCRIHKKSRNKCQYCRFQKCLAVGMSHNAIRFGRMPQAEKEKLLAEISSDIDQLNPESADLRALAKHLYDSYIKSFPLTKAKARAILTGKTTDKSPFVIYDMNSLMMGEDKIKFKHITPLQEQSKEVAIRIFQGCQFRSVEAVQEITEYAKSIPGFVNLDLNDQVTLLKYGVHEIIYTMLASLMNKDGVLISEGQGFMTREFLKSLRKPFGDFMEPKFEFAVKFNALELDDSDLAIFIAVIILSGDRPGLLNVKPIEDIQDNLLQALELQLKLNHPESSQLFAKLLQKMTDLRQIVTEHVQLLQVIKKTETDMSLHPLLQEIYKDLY

With `C=C[Si](C)(C)O[Si](C)(C)C=C`, the Potency entry in [1], in experiment [2], in experiment [3], in [5] and in experiment [7] was “inactive” in each case. Besides, the call in experiment [4], in experiment [6], in [8] and in experiment [9] was inactive.
Consider `CCCCCCCCCCCCOC(C)=O`, for which the Potency result in experiment [1], in experiment [2], in experiment [3], in [5] and in experiment [7] was “inactive” throughout. Besides, the compound was classed as inactive in experiment [4], in experiment [6], in [8], in experiment [9] and in experiment [10].
Take `CC(=O)OCC(=O)[C@@]1(O)[C@H](OC(C)=O)C[C@H]2[C@@H]3CCC4=CC(=O)C=C[C@]4(C)[C@@]3(F)[C@@H](O)C[C@@]21C`: the Potency entry in [1], in [2], in experiment [3], in [5] and in experiment [7] was “inactive” each time. In addition, the call in [4], in experiment [6], in experiment [8], in experiment [9] and in [10] was inactive.
`C[N+](C)(C)CC(O)CCl` (centres undefined): the Potency entry in [1], in [2], in experiment [3], in [5] and in experiment [7] was “inactive” in each case. The outcome in [4], in experiment [6], in experiment [8], in experiment [9] and in experiment [10] was inactive.
`CCOc1ccc(NC(=O)OC(C)C)cc1OCC`: the Potency entry in [1], in experiment [2], in experiment [3], in experiment [5] and in experiment [7] was “inactive” in each case. Further, the outcome in experiment [4], in [6], in experiment [8], in experiment [9] and in experiment [10] was inactive.
In the case of `FC(F)(F)/C(=N\OCC1OCCO1)c1ccc(Cl)cc1`, the Potency entry in experiment [1], in [2], in experiment [3], in [5] and in experiment [7] was “inactive” each time. For the same compound, the result in experiment [4], in [6], in [8], in experiment [9] and in [10] was inactive.
As for `CCC(C)N` (centres undefined), the Potency entry in experiment [1], in experiment [2], in experiment [3], in experiment [5] and in experiment [7] was “inactive” in each case. The compound was classed as inactive in [4], in [6], in [8], in [9] and in experiment [10].
For `CCCCC/C=C/CC(=O)OC`, the Potency entry in experiment [1], in [2], in [3], in experiment [5] and in experiment [7] was “inactive” throughout. Also, the result in experiment [4], in experiment [6], in [8], in [9] and in experiment [10] was inactive.
Regarding `Nc1cc(C(=O)O)ccc1Cl`, the Potency result in experiment [1], in [2], in experiment [3], in [5] and in [7] was “inactive” each time. The outcome in experiment [4], in [6], in experiment [8], in experiment [9] and in experiment [10] was inactive.
Consider `CCCCC[Si](OCC)(OCC)OCC`, for which the Potency entry in [1], in experiment [2], in experiment [3], in experiment [5] and in experiment [7] was “inactive” in each case. The compound was classed as inactive in experiment [4], in experiment [6], in experiment [8], in experiment [9] and in experiment [10].
On to `CN(C)CCOCCN(C)CCO`, for which the Potency result in [1], in experiment [2], in [3], in experiment [5] and in [7] was “inactive” throughout. In addition, the call in experiment [4], in [6], in experiment [8] and in [9] was inactive.
Take `CCN(CCO)c1cccc(C)c1`: the Potency result in experiment [1], in experiment [2], in experiment [3], in experiment [5] and in [7] was “inactive” throughout. Further, the outcome in experiment [4], in [6], in [8] and in [9] was inactive.
On to `O=C(Oc1ccccc1C(=O)O)c1ccccc1O`, for which the Potency entry in experiment [1], in experiment [2], in experiment [3], in experiment [5] and in experiment [7] was “inactive” each time. Moreover, the compound was called inactive in experiment [4], in experiment [6], in experiment [8], in experiment [9] and in experiment [10].
Turning to `NC(Cc1c[nH]c2ccccc12)C(=O)O` (centres undefined), the Potency result in [1], in experiment [3], in [5] and in experiment [7] was “inactive” throughout. Besides, the Potency in experiment [2] was 21.2 µM (active). Further, the call in experiment [4], in [6], in [8] and in experiment [9] was inactive.
As to `COc1ccc(/C=N/NC(=O)c2ccncc2)cc1OC`, the Potency entry in experiment [1], in experiment [3], in experiment [5] and in experiment [7] was “inactive” each time. The Potency in experiment [2] was 2.66 µM (active). The call in experiment [4], in experiment [6], in [8] and in [9] was inactive.
Consider `CCOC(=O)CCCCCCCCC(=O)OCC`, for which the Potency result in experiment [1], in experiment [2], in experiment [3], in experiment [5] and in [7] was “inactive” each time. The compound was called inactive in [4], in [6], in experiment [8] and in experiment [9].
Consider `F[Si-2](F)(F)(F)(F)F`, for which the Potency entry in [1], in experiment [2], in experiment [3], in experiment [5] and in experiment [7] was “inactive” in each case. Also, the compound was called inactive in [4], in experiment [6], in experiment [8], in experiment [9] and in experiment [10].
As for `Cc1ccccc1OCC1CO1` (centres undefined), the Potency entry in experiment [1], in [2], in experiment [3], in [5] and in experiment [7] was “inactive” each time. In addition, the compound was called inactive in experiment [4], in experiment [6], in [8], in experiment [9] and in experiment [10].
For the compound `O=C(O)c1ccccc1C(=O)OCc1ccccc1`, the Potency result in experiment [1], in experiment [2], in [3], in experiment [5] and in experiment [7] was “inactive” throughout. Moreover, the outcome in experiment [4], in [6], in [8], in [9] and in [10] was inactive.
For the compound `CC(Cl)COP(=O)(OCC(C)Cl)OCC(C)Cl` (centres undefined), the Potency result in experiment [1], in [2], in [3], in experiment [5] and in experiment [7] was “inactive” throughout. Further, the compound was called inactive in experiment [4], in [6], in experiment [8], in experiment [9] and in experiment [10].
Turning to `C=CC(C)(O)CC/C=C(\C)CC` (centres undefined), the Potency result in experiment [1], in experiment [2], in experiment [3], in experiment [5] and in [7] was “inactive” in each case. The call in experiment [4], in [6], in experiment [8], in [9] and in experiment [10] was inactive.
For the compound `CCC1COC(=O)O1` (centres undefined), the Potency result in [1], in [2], in experiment [3], in experiment [5] and in experiment [7] was “inactive” throughout. Also, the call in [4], in experiment [6], in [8], in [9] and in experiment [10] was inactive.
With `CCOC(=O)CCc1ccccc1`, the Potency entry in experiment [1], in experiment [2], in [3], in experiment [5] and in [7] was “inactive” in each case. Moreover, the result in [4], in experiment [6], in [8], in [9] and in experiment [10] was inactive.
For `Cc1nc([N+](=O)[O-])cn1-c1ccc([N+](=O)[O-])cc1`, the Potency entry in experiment [1], in [2], in experiment [3], in experiment [5] and in [7] was “inactive” throughout. In addition, the compound was called inactive in experiment [4], in experiment [6], in [8], in experiment [9] and in experiment [10].
On to `CCCCOC(=O)C(=O)OCCCC`, for which the Potency result in experiment [1], in experiment [2], in experiment [3], in experiment [5] and in experiment [7] was “inactive” each time. In addition, the compound was classed as inactive in [4], in experiment [6], in [8], in [9] and in [10].
